ChEMBL document CHEMBL5308504, “Tm Shift (DSF) assay results for EUbOPEN Chemogenomics Library” (2023)

Tests used:
[1] = target: Bromodomain-containing protein 4 (Homo sapiens) (UniProt O60885); settings: Compound concentration 20.0 uM, Protein concentration 2.0 uM, Result type QC Liability
[2] = target: T1, Transcription intermediary factor 1-alpha (Homo sapiens) (UniProt O15164); settings: Compound concentration 20.0 uM, Protein concentration 2.0 uM, Result type QC Liability
T1 sequence (whole entry): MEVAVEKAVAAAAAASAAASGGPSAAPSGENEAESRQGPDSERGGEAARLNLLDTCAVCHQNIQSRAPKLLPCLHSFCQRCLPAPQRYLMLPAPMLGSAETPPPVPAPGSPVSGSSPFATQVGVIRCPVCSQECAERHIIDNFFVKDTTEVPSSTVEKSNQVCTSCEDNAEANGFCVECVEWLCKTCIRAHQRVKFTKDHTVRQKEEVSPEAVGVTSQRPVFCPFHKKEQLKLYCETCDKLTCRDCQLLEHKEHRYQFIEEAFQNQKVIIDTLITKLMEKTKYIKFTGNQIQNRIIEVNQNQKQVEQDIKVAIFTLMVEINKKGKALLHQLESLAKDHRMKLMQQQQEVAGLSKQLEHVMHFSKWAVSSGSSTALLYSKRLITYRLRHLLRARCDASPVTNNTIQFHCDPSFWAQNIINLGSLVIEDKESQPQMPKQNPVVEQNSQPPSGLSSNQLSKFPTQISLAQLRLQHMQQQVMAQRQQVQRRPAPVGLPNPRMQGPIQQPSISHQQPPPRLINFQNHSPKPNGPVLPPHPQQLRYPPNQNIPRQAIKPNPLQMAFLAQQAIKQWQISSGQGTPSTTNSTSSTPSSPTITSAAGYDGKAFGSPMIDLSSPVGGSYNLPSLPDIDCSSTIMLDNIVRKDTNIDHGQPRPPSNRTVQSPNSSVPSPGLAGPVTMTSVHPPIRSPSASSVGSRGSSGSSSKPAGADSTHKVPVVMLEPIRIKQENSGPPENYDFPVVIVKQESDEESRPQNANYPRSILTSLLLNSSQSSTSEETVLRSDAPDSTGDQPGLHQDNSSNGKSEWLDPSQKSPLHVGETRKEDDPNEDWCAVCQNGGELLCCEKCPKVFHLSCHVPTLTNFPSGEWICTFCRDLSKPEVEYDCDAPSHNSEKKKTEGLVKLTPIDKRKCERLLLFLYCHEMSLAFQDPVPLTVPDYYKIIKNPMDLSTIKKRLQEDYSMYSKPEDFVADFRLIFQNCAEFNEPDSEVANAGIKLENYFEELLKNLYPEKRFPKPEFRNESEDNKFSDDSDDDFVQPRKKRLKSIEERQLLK

| SMILES | ΔTm [1] [°C] | ΔTm [2] [°C] |
| --- | --- | --- |
| CC(=O)Oc1ccc2c(c1)[C@@]1(C)CCC[C@](C)(C(=O)OC(=O)[C@@]3(C)CCC[C@]4(C)c5cc(OC(C)=O)ccc5CC[C@@H]34)[C@@H]1CC2 | -2.81 | -3.04 |
| C[C@@H](Oc1cc(-n2cnc3ccc(OC4CCN(C)CC4)cc32)sc1C(N)=O)c1ccccc1Cl | -2.01 | -2.55 |
| CN1CCC(C#N)(NC(=O)[C@@H](NC(=O)N2CCOCC2)C(C)(C)C)CC1 | 0.17 | 0.14 |
| COc1c(NC(=O)c2cc3cccc(Oc4ccnc(C(=O)N5CCN(C)CC5)c4)c3n2C)cc(C(C)(C)C)cc1NS(C)(=O)=O | -2.76 | -2.21 |
| O=C(O)CCCCN(CCc1ccccc1OCc1ccc(CCc2ccccc2)cc1)Cc1ccc(C(=O)O)cc1 | -0.88 | 0.09 |
| COc1cc(-c2nn([C@H]3CC[C@H](N4CCN(C(C)=O)CC4)CC3)c3ncnc(N)c23)ccc1NC(=O)c1cc2ccccc2n1C | 0.13 | -0.55 |
| N#Cc1ccc(C#CC[C@@H](C#N)NC(=O)[C@@H]2CCCCN2)cc1F | -1.93 | 0.36 |
| C[C@@H]1C[C@H](C)CN(c2ncc(Cl)c(Nc3ccc4c(c3)cc(OC(C)(C)C(=O)O)c(=O)n4C)n2)C1 | -0.93 | 0.15 |
| CP(C)(=O)c1ccc(CNC(=O)C2CCN(S(=O)(=O)c3cc(Cl)cc(Cl)c3)CC2)cc1 | -2.43 | 0.94 |
| COc1cc2c(cc1CC=C(C)C)C(=O)C[C@@H](c1ccc(O)cc1)O2 | 0.4 | 0.63 |
| CC(C)C(=O)N1CCC(c2cn(C)c3ncc(NC(=O)c4cccc(C#N)c4)c(C(F)(F)F)c23)CC1 | -2.27 | -2.5 |
